According to PubChem BioAssay AID624352 (Sanford-Burnham Center for Chemical Genomics, 2012):
The campaign covered roughly 360,000 compounds. About 2,600 (0.72%) were called active. This excerpt belongs to a sample that is enriched for actives. Values without a mark were called inactive.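 Rule for the calls: active = inhibition of the luminescence signal of 40% or more relative to plate controls, in a single-dose primary screen at 18.75 µM; inactive = the rest.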

test: blockers of HIF-2a driven luciferase – luminescence, 786-0 RCC cells, primary screen (AID 624352); settings: 786-0 RCC cells HIF-2a reporter, overnight, at 18.8 µM, active compounds read high

First: COc1ccc(NC(=O)CN2C(=O)COc3ccc(S(=O)(=O)N4CCOCC4)cc32)cc1
Second: NS(=O)(=O)c1cccc(NC(=O)COC(=O)c2cc([N+](=O)[O-])ccc2N2CCCC2)c1
The inhibition of the first is lower: -0.73% for the first, 25.4% for the second.

First: CCCCSc1[nH]c(=O)c(C(=O)OCC)cc1C#N
Second: CCOC(=O)c1c(C)[nH]c(C2=NNC(=NC(C)COC)SC2)c1C (stereo not drawn)
The inhibition of the first is higher: 5.92% for the first, -141% for the second.

First: CCN(CC)CC(=O)Nc1sc2c(c1C(=O)c1ccccc1C)CCC2
Second: Cc1cccc(NC(=O)C2CCCN(C(=O)NCc3ccccc3)C2)c1C (stereo not drawn)
The inhibition of the first is higher: 31.1% for the first, 0.73% for the second.

First: O=C(Nc1ccccc1C(=O)O)c1cc(S(=O)(=O)N2CCCCC2)cs1
Second: Cc1cccc(NC(=O)C2CCCN(C(=O)Nc3ccc(F)cc3)C2)c1C (stereo not drawn)
The inhibition of the first is lower: -9.72% for the first, 7.56% for the second.

Going from `CC(NS(=O)(=O)c1ccccc1)c1n[nH]c(=S)n1-c1ccccc1` (stereo not drawn) to `O=C(c1cn(-c2ccccc2)nc1-c1cccnc1)N1CCN(S(=O)(=O)c2ccccc2F)CC1`, the inhibition falls from 16.8% to 9.12%.

First: C[C@@H]1CN([C@@H](C)CO)C(=O)c2cccc(NS(=O)(=O)c3ccc(F)cc3)c2O[C@H]1CN(C)C(=O)NC1CCCCC1
Second: CC(C)NC(=O)Nc1cccc2c1O[C@H](CN(C)S(=O)(=O)c1cccs1)[C@@H](C)CN([C@H](C)CO)C2=O
The inhibition of the first is lower: -10.3% for the first, 12.7% for the second.

Compared with `C=CCSc1nnc(N2C(=O)C(O)=C(C(=O)c3ccco3)C2c2ccc(F)cc2)s1` (stereo not drawn), `O=C(CSc1c2c(nc3ccc(Cl)cc13)CCCC2)NCc1ccco1` is higher in inhibition: -55.2% for the first, 17.8% for the second.

Going from `O=[N+]([O-])c1ccc(C=Nc2ccc(Cl)cc2Cl)s1` to `NS(=O)(=O)c1ccc(CNC(=O)c2ccc(Cl)cc2[N+](=O)[O-])cc1`, the inhibition rises from -3.51% to 2.46%.

Compared with `Cc1ccc(-c2cc(C(=O)N/N=C/C=C/c3ccccc3)n[nH]2)o1`, `Cc1ccc(C(=O)Nc2c(-c3ccccc3)[nH][nH]c2=O)cc1` is lower in inhibition: -1.73% for the first, -3.55% for the second.

Compared with `COc1ccnc(Oc2ccccc2)n1`, `COc1ccc(C2=NO[C@@H]3C(=O)N(Cc4ccccc4)C(=O)[C@H]23)cc1OC` is higher in inhibition: -5.97% for the first, 16.2% for the second.

First: CCCCCCCCCCOC(=O)C[N+](C)(C)CC1CCCCC1O (stereo not drawn)
Second: CCOC(=O)C1(Cc2ccccc2C)CCCN(C(=O)c2ccc(COC)o2)C1 (stereo not drawn)
The inhibition of the first is higher: 7.58% for the first, -190% for the second.

Going from `CCN(CC(=O)Nc1c(F)cccc1F)C(=O)c1ccc(-c2ccc(C(C)=O)cc2)o1` to `CN(C)C(=O)c1ccc(NC(=O)c2ccccc2-c2ccccc2)cc1`, the inhibition rises from -53.4% to 19.3%.

Going from `Fc1ccc2nc(-c3ccccc3)nc(SCc3nnc(-c4ccccc4)o3)c2c1` to `Cc1ccc(-c2nc3ccc(Br)cn3c2Cc2ccccc2C(F)(F)F)cc1`, the inhibition falls from 23.8% to -290%.

Compared with `Cc1cc(C(=O)N2CCCC2(C)C(=O)O)c(C)o1` (stereo not drawn), `COc1cc2c(C(=O)O)c(C)n(C)c2c2ccccc12` is lower in inhibition: -4.82% for the first, -195% for the second.

First: CC(=O)Nc1ccc(CC#N)cc1
Second: CC(=O)Nc1c(-c2ccc(C)cc2)nc2ccc(Cl)cn12
The inhibition of the first is higher: 18.5% for the first, 4.44% for the second.

Compared with `C/C(Cc1ccccc1)=N\NC(=O)CNC(=O)c1cccc(Br)c1`, `Cc1ccc(-c2cnc(NC(=O)CCC(=O)N(C)Cc3ccccc3)n2C)cc1` is lower in inhibition: 14% for the first, -43.9% for the second.

Compared with `COc1cc(/C=C(/NC(=O)c2ccc(Cl)cc2Cl)C(=O)O)cc(OC)c1OC`, `CCOc1cc(/C=N/NC(=O)OC)ccc1OCCSc1ccc(Cl)cc1` is lower in inhibition: 12.9% for the first, -1.68% for the second.

Compared with `COc1ccc(CCNS(=O)(=O)c2ccc(F)cc2)cc1OC`, `COc1ccc(-c2nc3ccc(Br)cn3c2Cc2ccc(C)cc2)cc1OC` is lower in inhibition: 9.4% for the first, -137% for the second.

Compared with `CCc1ccc(-n2c(=S)sc3c(=O)n(-c4ccccc4OC)c(=S)[nH]c32)cc1`, `COc1cccc2c(O)cc(=O)n(C)c12` is higher in inhibition: 8.96% for the first, 19.6% for the second.

Going from `COc1ccc(OC)c2c(N)c(C#N)c(C(F)(F)C(F)(F)F)nc12` to `Cc1cc(O)ccc1-c1cc(C(=O)NCc2cc(C(F)(F)F)cc(C(F)(F)F)c2)[nH]n1`, the inhibition rises from 8.83% to 15.8%.

Compared with `O=C(c1ccccc1Cl)N(Cc1ccccc1F)N1C(=O)CCCC1=O`, `COCCn1c(SCC(=O)Nc2ccccc2F)nc2c(c1=O)SCC2` is lower in inhibition: 16.7% for the first, 1.2% for the second.

Compared with `O=C(O)C1C2C=CC(O2)C1C(=O)NCCc1cccc(Cl)c1` (stereo not drawn), `Brc1ccc2c(c1)[C@H]1OCC[C@H]1[C@@H](c1cccs1)N2` is lower in inhibition: -2.61% for the first, -2.71% for the second.

Compared with `Cc1ccc2nc(-c3ccccc3)c(CC3CCCCC3)n2c1`, `CC(=O)Nc1ccc(NC(=O)C(C)OC(=O)c2ccccc2C(=O)c2ccc(Cl)c([N+](=O)[O-])c2)cc1` (stereo not drawn) is higher in inhibition: -173% for the first, 19.2% for the second.

Compound `C[C@H](O)[C@@H]1C(=O)N2CCc3ccc(N4CCOCC4)cc3[C@@H]2C[C@@H]1N(C)C(=O)C(C)(C)C` has an inhibition of -9.89%.

For `CC(C)(C)c1cc(C(=O)N/N=C/c2ccc([N+](=O)[O-])s2)n[nH]1`, the inhibition was 80.5% (active).
In the case of `CCN1CCC(O)(/C=C/c2ccc(C)cc2)C(C(=O)/C=C/c2ccc(C)cc2)C1` (stereo not drawn), the inhibition was 66.8% (active).
For `Cc1ccc(-c2nn(C(C)(C)C)c3ncnc(N)c23)cc1`, the inhibition was 71.5% (active).
In the case of `Clc1ccc2nc(-c3ccccc3)nc(C(Cl)Cl)c2c1`, the inhibition was 57.1% (active).
With `O=C(NC1=CC(=O)c2ccccc2C1=O)c1ccccc1` the inhibition was 92.9% (active).
In the case of `CCOc1cc(/C=C(/C#N)c2ccc(Cl)cc2)cc(Cl)c1OCC(=O)O`, the inhibition was 91.8% (active).
For `COc1ccc(-c2cc(C(F)(F)F)nc(S(C)(=O)=O)n2)cc1OC`, the inhibition was 94.1% (active).
For `COc1cccc2c(C)c(C(=O)O)[nH]c12`, the inhibition was 47% (active).
In the case of `Cc1ccc(-c2cn3cc(C)ccc3n2)cc1`, the inhibition was 71.3% (active).
For `Cc1ccc2nc(-c3ccc(Br)cc3)cn2c1`, the inhibition was 40.6% (active).
For `N#Cc1cccc(NC(=O)COC(=O)c2ccccc2C(=O)c2ccc(Cl)c([N+](=O)[O-])c2)c1`, the inhibition was 94.8% (active).
